Data as given in PubChem BioAssay (EPA / NIEHS).
Values joined by “and” are separate entries in the source; they are usually repeats but may differ in a detail not shown here. Equal entries are not always repeated. A structure can be active in one record and inactive in another. Active and inactive are the calls of the source. The calls were made as follows: active = hit-call score of the fitted dose curve at least 0.9, where 1 is the maximum; inactive = score below 0.9.

Biological target: Aryl hydrocarbon receptor (Homo sapiens) (UniProt P35869)
Sequence (P35869 whole entry, looked up): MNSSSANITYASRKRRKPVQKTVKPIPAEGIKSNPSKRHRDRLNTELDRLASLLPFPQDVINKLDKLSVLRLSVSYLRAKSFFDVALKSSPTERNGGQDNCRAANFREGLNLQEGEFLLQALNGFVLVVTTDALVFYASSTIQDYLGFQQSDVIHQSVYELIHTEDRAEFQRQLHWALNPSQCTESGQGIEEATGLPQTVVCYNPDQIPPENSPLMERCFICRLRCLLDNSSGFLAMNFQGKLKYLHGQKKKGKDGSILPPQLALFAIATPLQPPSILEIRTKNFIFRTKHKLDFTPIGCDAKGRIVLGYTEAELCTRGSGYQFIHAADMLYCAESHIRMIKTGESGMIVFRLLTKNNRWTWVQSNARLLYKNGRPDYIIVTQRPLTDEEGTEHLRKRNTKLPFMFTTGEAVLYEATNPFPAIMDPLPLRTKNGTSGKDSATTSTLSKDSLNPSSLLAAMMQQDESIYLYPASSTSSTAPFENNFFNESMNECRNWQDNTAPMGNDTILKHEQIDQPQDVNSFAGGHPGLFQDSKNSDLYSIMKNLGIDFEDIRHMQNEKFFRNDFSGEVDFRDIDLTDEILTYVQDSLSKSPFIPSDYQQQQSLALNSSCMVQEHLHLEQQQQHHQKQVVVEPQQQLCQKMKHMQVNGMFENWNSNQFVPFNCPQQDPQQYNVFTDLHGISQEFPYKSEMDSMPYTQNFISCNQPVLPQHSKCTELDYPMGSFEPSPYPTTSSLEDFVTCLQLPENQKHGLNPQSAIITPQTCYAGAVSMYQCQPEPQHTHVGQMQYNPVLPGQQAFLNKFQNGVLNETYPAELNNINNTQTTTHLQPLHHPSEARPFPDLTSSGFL
Test: ATG_Ahr_CIS: Attagene CIS-FACTORIAL HepG2 Assay for human Aryl Hydrocarbon Receptor (Ahr) (AID 2282930)
Details: HepG2 AhR cis-factorial reporter transcription; actives raise or lower the signal
Procedure: ATG_CIS is a cell-based, multiplexed-readout assay that uses HepG2, a human liver cell line, with measurements taken at 24 hours after chemical dosing in a 24-well plate.ATG_Ahr_CIS is one of 52 assay component(s) measured or calculated from the ATG_CIS assay. It is designed to make measurements of mRNA induction, a form of inducible reporter, as detected with fluorescence intensity signals by Reverse transcription polymerase chain reaction (RT-PCR) and Capillary electrophoresis technology.Data from the assay component ATG_Ahr_CIS was analyzed into 1 assay endpoint. This assay endpoint, ATG_Ahr_CIS, was analyzed with bidirectional fitting relative to DMSO as the negative control and baseline of activity. Using a type of inducible reporter, measures of mRNA for gain or loss-of-signal activity can be used to understand the reporter gene at the transcription factor-level as they relate to the gene AHR. Furthermore, this assay endpoint can be referred to as a primary readout, because this assay has produced multiple assay endpoints where this one serves a reporter gene function. To generalize the intended target to other relatable targets, this assay endpoint is annotated to the dna binding intended target family, where the subfamily is basic helix-loop-helix protein.
Human liver HepG2 cells are transiently transfected with multiple reporter transcription units (MRTUs) in 6-well plates using FuGene 6 reagent (Roche; 3 ml FuGene/1 mg DNA). The MRTU constructs are regulated by a cis-regulating element (promoter). […] A major difference between the CIS and TRANS system is that in CIS activities of endogenous TFs are measured, whereas the TRANS assay evaluates changes in activities of exogenous, chimeric NR-Gal4 proteins. […] At the end of 24 hour incubation, total RNA was isolated using TriZol reagent (Invitrogen). The isolated RNA is then reverse-transcribed using oligo(dT) primer and Mo-MLV reverse transcriptase (Invitrogen) with DNAse I (Ambion) treatment for 30 min. The one-tenth of the produced cDNA was amplified by PCR using Taq DNA polymerase (Invitrogen) and two reporter sequence-specific primers. The PCR products were fluorescently labeled by primer extension with 6-arboxyfluorescein (6-FAM) 5'-labeled reporter sequence-specific primer (2 min at 95 C, 20 s at 68 C and 10 min at 72 C) and these products were digested with 5U of HpaI (New England Biolabs) for 2h at 37 C. […] The raw capillary electrophoresis data was processed using Attagraph software (Attagene).

SMILES | AC50 | outcome
CC(C)CCCCCCc1ccc(O)cc1 | 21 µM (active) | inactive
C[C@]12CC[C@@H]3c4ccc(O)cc4C[C@@H](CCCCCCCCCS(=O)CCCC(F)(F)C(F)(F)F)[C@H]3[C@@H]1CC[C@@H]2O (stereo not given in full) | – | inactive
CC(=O)S[C@@H]1CC2=CC(=O)CC[C@]2(C)[C@H]2CC[C@@]3(C)[C@@H](CC[C@@]34CCC(=O)O4)[C@H]12 | – | inactive
CCOC(=O)[C@H](C)Oc1ccc(Oc2nc3ccc(Cl)cc3o2)cc1 | – | inactive
CC(C)(c1ccc(O)cc1)c1ccc(O)cc1 | 26.9 µM (active) and 49.5 µM (active) and 23.6 µM (active) | inactive
COC(=O)c1ccccc1C(=O)O | – | inactive
C=CCOC(Cn1ccnc1)c1ccc(Cl)cc1Cl (stereo not given) | – | inactive
COC(=O)CSc1cc(N=c2sc(=O)n3n2CCCC3)c(F)cc1Cl | – | inactive
N#CSCSc1nc2ccccc2s1 | – | inactive
S=C([S-])NCCNC(=S)[S-].[Mn+2] | – | inactive
O=C(O)C1(C(=O)Nc2ccc(Cl)cc2Cl)CC1 | – | inactive
COCCO | – | inactive
CCOC(=O)COc1cc(-n2ncc(C(F)(F)F)c(C)c2=O)c(F)cc1Cl | – | inactive
CCOC(=O)C(C)Oc1ccc(Oc2cnc3cc(Cl)ccc3n2)cc1 (stereo not given) | – | inactive
CCSC(=O)N(CC(C)C)CC(C)C | – | inactive
C#C[C@]1(O)CC[C@H]2[C@@H]3CCC4=CC(=O)CC[C@@H]4[C@H]3CC[C@@]21CC | – | inactive
COC(=O)c1cccc(C)c1S(=O)(=O)NC(=O)Nc1nc(OCC(F)(F)F)nc(N(C)C)n1 | – | inactive
CCCN(CCC)c1c([N+](=O)[O-])cc(C(F)(F)F)c(N)c1[N+](=O)[O-] | 28.9 µM (active) | –

SMILES | AC50 | outcome
CCN(Cc1c(F)cccc1Cl)c1c([N+](=O)[O-])cc(C(F)(F)F)cc1[N+](=O)[O-] | – | inactive
CC(=O)[C@H]1CC[C@H]2[C@@H]3CCC4=CC(=O)CC[C@]4(C)[C@H]3CC[C@]12C | 100 µM (active) | inactive
CCC(C)OC(=O)N1CCCCC1CCO (stereo not given) | – | inactive
Cc1nn(C)c(Oc2ccccc2)c1C=NOCc1ccc(C(=O)OC(C)(C)C)cc1 | – | inactive
COc1nc(C)nc(NC(=O)NS(=O)(=O)c2ccccc2OCCCl)n1 | – | inactive
O=C(c1ccccc1)C1CCCCC1 | 17.2 µM (active) | inactive
O=C(c1ccc(O)cc1O)c1ccc(O)cc1O | – | inactive
COC(=O)c1ccccc1S(=O)(=O)NC(=O)Nc1nc(OC(F)F)cc(OC(F)F)n1 | – | inactive
CCCCOC(=O)[C@@H](C)Oc1ccc(Oc2ccc(C(F)(F)F)cn2)cc1 | – | inactive
CCC(O)=C1C(=O)CC(C(=O)O)CC1=O (stereo not given) | – | inactive
O=C(Nc1ccc([N+](=O)[O-])cc1Cl)c1cc(Cl)ccc1O | – | inactive
CCN(CC)C(=O)c1cccc(C)c1 | – | inactive
S=C(S)NCCNC(=S)S.[Mn+2].[S-]C([S-])=NCCN=C([S-])[S-].[Zn+2] | 20.7 µM (active) [middle of 4 runs] | inactive
CSC(=O)c1cccc2nnsc12 | – | inactive
CCOC(=O)NCCOc1ccc(Oc2ccccc2)cc1 | – | inactive
CCCOC(=O)NCCCN(C)C | – | inactive
CCCCCOC(=O)COc1cc(N2C(=O)C3=C(CCCC3)C2=O)c(F)cc1Cl | – | inactive
